# Source: PubChem BioAssay (NCI)
# Where “and” joins values, the source holds several entries; their conditions need not be identical. Equal values may be shown once. About 83,000 compounds went through this panel and 20% of them were active in at least one assay; those are over-represented in the sample as a whole.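 Negative percent growth values reflect cell death: -40 means 40% of the cells present at the start died, and -100 means all died.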 Values without a mark were called inactive. Calls of active or inactive are those of the source. The calls were made as follows: active = growth percent below 10; inactive = the rest.
# Legend:
# Assay in all cases: NCI-60 one-dose screen, 48 h (100 = growth as untreated, 0 = no growth, -100 = all killed)
# Details in all cases: 10 µM unless noted
# HCT-15 colon = tested on: HCT-15 colon
# HT29 colon = tested on: HT29 colon
# SNB-75 CNS = tested on: SNB-75 CNS
# SNB-19 CNS = tested on: SNB-19 CNS
# U251 CNS = tested on: U251 CNS
# PC-3 prostate = tested on: PC-3 prostate
# SK-MEL-5 melanoma = tested on: SK-MEL-5 melanoma
# UACC-62 melanoma = tested on: UACC-62 melanoma
# LOX IMVI melanoma = tested on: LOX IMVI melanoma
# SK-MEL-28 melanoma = tested on: SK-MEL-28 melanoma
# SK-MEL-2 melanoma = tested on: SK-MEL-2 melanoma
# EKVX NSCLC = tested on: EKVX NSCLC
# SN12C renal = tested on: SN12C renal
# UO-31 renal = tested on: UO-31 renal
# TK-10 renal = tested on: TK-10 renal
# ACHN renal = tested on: ACHN renal
# CAKI-1 renal = tested on: CAKI-1 renal
# A498 renal = tested on: A498 renal
# MOLT-4 leukemia = tested on: MOLT-4 leukemia
# CCRF-CEM leukemia = tested on: CCRF-CEM leukemia
SMILES,growth (HCT-15 colon),growth (HT29 colon),growth (SNB-75 CNS),growth (SNB-19 CNS),growth (U251 CNS),growth (PC-3 prostate),growth (SK-MEL-5 melanoma),growth (UACC-62 melanoma),growth (LOX IMVI melanoma),growth (SK-MEL-28 melanoma),growth (SK-MEL-2 melanoma),growth (EKVX NSCLC),growth (SN12C renal),growth (UO-31 renal),growth (TK-10 renal),growth (ACHN renal),growth (CAKI-1 renal),growth (A498 renal),growth (MOLT-4 leukemia),growth (CCRF-CEM leukemia)
O=C(/C=C/c1ccccc1)c1cccs1,95.1% and 95.5%,99.8% and 90.7%,102% and 97.3%,93.6% and 104%,80.8% and 85.9%,90.8% and 103%,101% and 100%,92.9% and 99.6%,82.1% and 64.5%,111% and 105%,105% and 107%,97.6% and 94.7%,96.7% and 94.1%,88.9% and 94.1%,95.5% and 103%,100% and 110%,99.9% and 93.7%,94.4% and 91.6%,109% and 96%,
[Cu+].[NH-][C@H]1C[N-]C(=O)[C@H]([C@H]2CCN=C(N)N2)[N-]C(=O)/C(=C\NC(N)=O)[N-]C(=O)[C@H](CNC(=O)C[C@@H](N)CCCN)[N-]C(=O)[C@H](CO)[N-]C1=O,100%,104%,88.2%,103%,101%,96%,109%,92.1%,98.7%,110%,108%,109%,103%,86.8%,98.1%,108%,87.8%,85.7%,102%,
Clc1ccc(/C=N\N2CCCCCC2)cc1,95.7% and 92.9%,101% and 84.9%,100% and 110%,96.4% and 109%,92.3% and 98.5%,105%,98.2% and 106%,92.1% and 104%,102%,104% and 107%,122% and 106%,88.7% and 90.9%,90.9% and 106%,88.4%,105% and 103%,99.5% and 102%,124% and 94.9%,79.6%,109% and 99.4%,101%
O=c1cc(N/N=C/c2ccc(F)cc2)c2cc(Cl)ccc2[nH]1,83.4%,88.4%,131%,91.1%,94.4%,-43% (active),11.6%,80.4%,95.6%,90%,77.2%,74.2%,92.3%,79%,91.5%,91.1%,99%,90.5%,-15.8% (active),
O=C1/C(=C/c2ccc(F)c(F)c2)CN(C(=O)C(Cl)Cl)C/C1=C\c1ccc(F)c(F)c1,-74.9% (active),-26.6% (active),-84.7% (active),-93.1% (active),-99.3% (active),-85.2% (active),-95.3% (active),-85.2% (active),-90.1% (active),-92.6% (active),-53.4% (active),-93.7% (active),-75.3% (active),-97.9% (active),-94.6% (active),-100% (active),-92.1% (active),-96.8% (active),-21% (active),-3.13% (active)
O=C(NNc1ccccc1)C1CCCN1 (stereo unspecified),40.5%,62.3%,90.7%,94.1%,82.3%,77%,89.1%,16.2%,8.66% (active),69.2%,87.5%,69.4%,85.4%,33%,84.6%,20%,13.5%,103%,44.3%,
Cc1ccc(-c2nc(SCC(=O)c3ccc(C#N)cc3)[nH]c(=O)c2C#N)cc1,105%,97.9%,87.5%,106%,100%,104%,114%,99.2%,92.9%,103%,104%,113%,108%,76.7%,99.7%,96.1%,93.4%,105%,110%,114%
COc1ccc(-c2cc(-c3cc(OC)c(OC)c(OC)c3)c(C#N)c(=O)n2CCCCC(=O)O)cc1,77.3%,99.4%,51.8%,96.3%,91.5%,90.9%,93.6%,89.8%,78.6%,112%,107%,98.5%,90.6%,65.7%,112%,91.2%,70.9%,85.6%,105%,
COc1ccc(/C(C)=C(\c2ccc(OCCN3CCOCC3)cc2)c2ccc(OC(=O)C3CCCCC3)cc2)cc1,102%,102%,110%,107%,103%,104%,110%,110%,102%,106%,104%,107%,113%,101%,104%,98%,101%,110%,117%,
COc1ccccc1/C=C1\COc2ccc(O)cc2C1=O,48.7%,51.6%,96%,90.6%,62.3%,75.8%,66.5%,69.1%,34.6%,101%,93.5%,102%,72%,74.6%,93.3%,57.8%,68.1%,109%,21%,
CC/C(=C(/c1ccc(O)cc1)c1ccc(OCCN2CCCCCC2)cc1)c1ccc(Cl)cc1,31.5%,14.2%,88.7%,80.2%,50.7%,27.8%,67%,83.2%,67.7%,58.5%,96.5%,91.9%,74.5%,65.7%,91.6%,99.9%,95.8%,97.7%,17%,
CC12CCC(C(=O)CC1=O)C2(C)C (stereo unspecified),103% and 106%,108% and 109%,87.5% and 95.1%,107% and 105%,99.6% and 100%,97.2% and 104%,99.8% and 104%,102% and 106%,97.3% and 95.3%,106%,110%,97.5%,102%,88.3% and 87.1%,100% and 105%,107% and 106%,101% and 97%,93.2% and 108%,82.6% and 96.5%,
